Bioassay records (PubChem)
A selection: hits, their analogues and other compounds. The true share with any hit is near 11%.
Pf growth 48h: P. falciparum growth inhibition at 48 hours (one generation); 310,000 tested, 5.9% active; P. falciparum luciferase growth in erythrocytes, 48 h; Potency, µM (doses to about 28.7 µM), without a hit: top-dose activity change, negative = inhibition, hits mostly inhibitors; further: on the % scale 0 is the no-effect control and ±100 the full control effect
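Here the parasites carry a stable luciferase gene and grow inside erythrocytes in Albumax-based RPMI medium with compound for one erythrocytic cycle. Activity is scored as loss of luminescent signal.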
AMA1 RON2 block: AMA1-RON2 (P. falciparum) interaction inhibition. AlphaScreen AMA1-biotinylated RON2 peptide binding. Potency, µM (series often up to 58.2 µM), for inactives: at the highest dose activity change, negative = inhibition, usual class: inhibitors. 360,000 tested, 0.2% active;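 further: 0% = vehicle wells and -100% = peptide control; nearly all actives have a fitted effect of over 45% in size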
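AMA1 (3D7) with his tag at 25 nM final met compounds first, then biotinylated RON2 peptide at 25 nM; detection used donor plus acceptor beads, 10 µg/mL apiece, read by AlphaScreen after 30 min at room temperature.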
Sm TGR inh: blocks Schistosoma mansoni thioredoxin glutathione reductase; 360,000 tested, 3% active; purified TGR, DTNB reduction, TNB absorbance 405 nm; Potency, µM (titrated, usually from 114 µM), for the others: at the top dose activity change, negative = inhibition, actives largely listed as inhibitors; Q962Y6; further: on the % scale 0 is the no-effect control and ±100 the full control effect; nearly all actives have a fitted effect of over 60% in size
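First, TGR (20 nM dispensed) and NADPH were mixed with compound. Second, a 15 min room-temperature incubation followed. Third, further NADPH and then DTNB were added to start the reaction. Finally, TNB absorbance was monitored kinetically.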
NS1 inh: influenza NS1 inhibition; Potency, µM (top dose mostly 46.1 µM), without a hit: at the highest dose activity, positive = more growth; 270,000 tested, 0.4% active; AID 2326; calls by dose curve; further: actives are rising curves; nearly all actives have a fitted effect of over 50% in size
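S. cerevisiae expressing influenza A NS1, grown in glucose, washed, then diluted 1:100 into pH 6.0 -URA galactose medium with 23 nl compound. Growth recovery read as OD600; NS1-free strain serves as control.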
Pf growth 96h: inhibits malaria parasite growth, 96 h; P. falciparum luciferase reporter growth, 96 h; Potency, µM (top dose mostly 28.7 µM), without a hit: at the top dose activity change, negative = inhibition, most hits filed as inhibitors; 320,000 tested, 6.9% active; AID 504834; further: on the % scale 0 is the no-effect control and ±100 the full control effect
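P. falciparum expressing integrated firefly luciferase, in erythrocytes at 2% hematocrit, 0.05% parasitemia, incubated with compounds 96 h at 37 C, 5% CO2. Growth inhibition read as loss of luminescence; two-generation exposure targets delayed-death apicoplast inhibitors.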
Starred values were filed as active, the others as inactive; [ ] = remark or other dose. Unless noted, the call rests on the fitted dose curve; in most records, active means well fitted curve in the direction sought with a large enough effect; inconclusive means small, poorly fitted or top-dose-only effect, or another doubt; inactive means no such curve, though single readings can be large; an effect the other way counts as inactive or inconclusive. Potency means the concentration at half of the fitted maximal effect.

For O=C1CCCC(=O)C1C1c2ccccc2CCN1C(=O)CCl (stereo unspecified) the results were Pf growth 48h 27%, AMA1 RON2 block -20%, Sm TGR inh 45µM*, NS1 inh -3% and Pf growth 96h inconclusive.
`O=C(Cn1ccc(C(F)(F)F)n1)Nc1ccc(S(=O)(=O)NCc2ccco2)cc1` gave Pf growth 48h 3%, AMA1 RON2 block inconclusive, Sm TGR inh 45µM*, NS1 inh 7% and Pf growth 96h -5%.
`Cc1ccccc1OCCSc1nnc(-c2ccc([N+](=O)[O-])cc2)o1` gave Sm TGR inh 10%.
For Oc1ccc(N=Cc2ccc(O)c(O)c2)cc1 the results were Pf growth 48h inconclusive, AMA1 RON2 block -2%, Sm TGR inh 22µM*, NS1 inh 4% and Pf growth 96h 6%.
`Cc1ccc(O)c(NC(=O)CCC2CCCCC2)c1` gave Pf growth 48h inconclusive, AMA1 RON2 block 1%, Sm TGR inh 4%, NS1 inh -37% and Pf growth 96h 13µM*.
`O=C(CSc1nccc(=O)[nH]1)NC1CCCC1` gave Pf growth 48h 25%, AMA1 RON2 block -12%, Sm TGR inh 12%, NS1 inh 7% and Pf growth 96h 46%.
For O=[N+]([O-])c1ccc(/C=[N+](\[O-])[C@@H]2CCCC[C@@H]2/[N+]([O-])=C/c2ccc([N+](=O)[O-])o2)o1 the results were Pf growth 48h -3%[0.00184 µM], AMA1 RON2 block 21%, Sm TGR inh 3.5µM*, NS1 inh -87% and Pf growth 96h inconclusive.
For Cc1cc(=O)oc2cc(OC(C)C(=O)NCC3CCC(C(=O)O)CC3)ccc12 (stereo unspecified) the results were Pf growth 48h -35%, AMA1 RON2 block 0%, Sm TGR inh 4%, NS1 inh 6% and Pf growth 96h inconclusive.
Screening Cn1c(=O)n(CCCc2ccccc2)c(=O)c2c1nc1n2CCN1c1ccc(F)cc1 returned Sm TGR inh 4%.
For Clc1ccccc1CNc1ncnc2c1c(-c1ccccc1)cn2-c1ccccc1 the results were Sm TGR inh 11%.
`COCCCNC(=O)c1ccc(CSCc2ccc(C)cc2)o1` gave Pf growth 48h inconclusive, AMA1 RON2 block -4%, Sm TGR inh 40µM*, NS1 inh -7% and Pf growth 96h 20%.
For COc1ccccc1-c1cc(C(=O)N2CCN(c3ccc(F)cc3)CC2)no1 the results were Pf growth 48h 35%, AMA1 RON2 block -19%, Sm TGR inh 0%, NS1 inh -5% and Pf growth 96h 8.3µM*.
`COc1ccc(CNC(=O)C(C)OC(=O)Cn2cnc3c2c(=O)n(C)c(=O)n3C)cc1` (stereo unspecified) gave Pf growth 48h 24%, AMA1 RON2 block 1%, Sm TGR inh 0% and Pf growth 96h 56%.
Screening CCOC(=O)N1CCc2c(sc(NC(=O)CCS(=O)(=O)c3ccccc3)c2C(N)=O)C1 returned Pf growth 48h inconclusive, AMA1 RON2 block 9%, Sm TGR inh -27%, NS1 inh 22% and Pf growth 96h 15µM*.
For CSCCC(NC(=O)c1ccccc1Cl)C(=O)NCC(c1ccco1)N1CCCCC1 (stereo unspecified) the results were Pf growth 48h 15µM*, AMA1 RON2 block 16%, Sm TGR inh -1% and Pf growth 96h 7.4µM*.
CCOC(=O)c1cc2c(=O)n3ccccc3nc2n(CCOC)c1=NC(=O)c1cc2ccccc2o1 was read as Sm TGR inh -2%.
CCCc1ccc(OCC(=O)Nc2cc(S(=O)(=O)CC)ccc2O)cc1 was read as Pf growth 48h 17%, AMA1 RON2 block -9%, Sm TGR inh 7%, NS1 inh -1% and Pf growth 96h 12µM*.
For O=S(=O)(CCSc1nc2ccccc2o1)c1nc2ccccc2s1 the results were Pf growth 48h 13µM*, AMA1 RON2 block 4%, Sm TGR inh 0.71µM*, NS1 inh 0% and Pf growth 96h inconclusive.
